The results in this text go back to PubChem BioAssay (NCATS).

Each structure is given as a SMILES string. Where “and” joins values, the source holds several entries; their conditions need not be identical. Identical values can stand only once. Unmarked numbers belong to inactive results. Inconclusive results are not listed. Calls of active or inactive are those of the source. Unless noted, calls follow the shape of the dose curve; as a rule, active = well fitted curve in the direction sought with a large enough effect; inconclusive = small, poorly fitted or top-dose-only effect, or another doubt; inactive = no such curve, though single readings can be large; an effect the other way counts as inactive or inconclusive.

Test [1] can be described thus: Confirmation and Secondary Assay for Modulators of Hemoglobin Beta Chain Splicing at IVS2 654 locus (AID 910).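 Also: HeLa cells stably carrying EGFP split by mutant beta-globin IVS2-654 intron; per-well total GFP intensity by laser scanning cytometry after 2-day treatment; % of control where 0% means no effect.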 In short, it runs like this: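 Readout: per-well total peak green fluorescence (488 nm ex, 500–520 nm em) from objects 5–250 µm, reflecting correct splicing of an EGFP-654 reporter. Compounds were applied for 2 days at 37 °C to overnight-plated HeLa EGFP-654 cells; controls were DMSO and 500 nM IVS2-654 PNA.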

Test [2] is described as follows: Confirmation and Secondary Assay for Modulators of Hemoglobin Beta Chain Splicing at IVS2 705 locus (AID 930).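 Also: HeLa cells stably expressing the EGFP-705 splicing reporter; GFP fluorescence per well restored by corrected splicing of the IVS2-705 intron in EGFP; series mostly up to about 46 µM; % of control where 0% means no effect.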 In short, it runs like this: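 Splice-correction reporter: EGFP cDNA split by beta-globin intron 2 bearing the 705 mutation, stably in HeLa. Compound incubation 2 days, 37C; fluorescent objects 5-250 µm summed per well.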
A short description of test [3]: qHTS Assay for Identification of Small Molecule Agonists for Thrombopoietin (TPO) Signaling Pathway (AID 917). Also: % is scaled to controls: 0 for no effect and ±100 for the full control effect. In short, it runs like this: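 Ba/F3 (mouse) + hTPO receptor + GpIIb-promoter luciferase; IL-3 withdrawn overnight; compound + 26 pM TPO (EC50), 24 hrs, 37 C, 5% CO2; Steadylite luminescence, 10 min RT.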
For test [4], the target named is Pyruvate kinase (Leishmania mexicana) (UniProt Q27686). The test can be described thus: qHTS Validation Assay for Inhibitors of Leishmania Mexicana Pyruvate Kinase (AID 945).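 Also: 0% = DMSO only neutral control wells.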 A digest of the protocol:
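The enzyme is a highly purified E451W mutant of LmPYK used at 0.2 nM. It converts 0.5 mM PEP and 0.1 mM ADP over 1 h at room temperature; product ATP is quantified by luciferase luminescence relative to DMSO controls.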
In general terms: qHTS replaces the single test concentration by a dilution series.

Test [5] concerns the target Pyruvate kinase PKM (Homo sapiens) (UniProt P14618). Kind of test: qHTS Assay for Activators of Human Muscle Pyruvate Kinase (AID 954; active = well fitted curve in the direction sought with a large enough effect, not every such curve was filed as active;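 also: 0% = uninhibited enzyme and -100% = no enzyme or full thiadiazolimine inhibition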). A digest of the protocol:
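Compound pinned into substrate mix (0.5 mM PEP, 0.1 mM ADP), then 0.1 nM PKM2 added; 1 h, RT. Stop/detection luciferase reagent added, luminescence read. Normalized to no-inhibition and no-enzyme or reference-inhibitor controls.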

The nature of test [6]: Cell Viability - LYMP2-001 (AID 921).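 Also: series mostly up to about 92 µM; cells exposed to compound for 24 h at 37 °C; 0% = DMSO only and full inhibition = tetraoctylammonium bromide control wells; nearly all actives have a fitted effect of over 70% in size.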 A digest of the protocol: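 CellTiter-Glo luminescence (intracellular ATP) after 24 hr compound exposure at 37 C, 2500 lymphoblastoid cells/well in complete medium. AC50 fitted with standard Hill equation; tetraoctylammonium bromide positive control.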
Test [7] can be described thus: MultiTox-Fluor Cytotoxicity Assay - LYMP1-001 - Dead Cells (AID 946).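 Also: 0% = DMSO and 100% = tetraoctylammonium bromide.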 In short, it runs like this: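 LYMP1-001 lymphoblastoid cells (2500/well) treated 16 h at 37 C. Dead-cell protease cleavage of bis-AAF-R110 read at Ex/Em 485/520. Normalized to DMSO and 15 uM tetraoctylammonium bromide; AC50 from Hill fits.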
Test [8] can be described thus: Cell Viability - LYMP1-002 - Assay at 16 hr (AID 948).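 Also: 0% = DMSO alone and full effect = 92 µM tetraoctylammonium bromide.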 A digest of the protocol: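 LYMP1-002 human lymphoblastoid cells, 2500/well; 5 hr 37 C; cpd 16 hr 37 C; CellTiter-Glo 30 min RT; luminescence (ATP). Concentration-response, Hill-fit AC50. Pos ctrl tetraoctylammonium bromide.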
Test [9] in a line: MultiTox-Fluor Cytotoxicity Assay - LYMP1-002 - Live Cells (AID 955). Also: % is scaled to controls: 0 for no effect and ±100 for the full control effect. A digest of the protocol: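 After 16 h compound exposure at 37 C, live LYMP1-002 lymphoblastoid cells (2500/well) were quantified by cleavage of cell-permeant GF-AFC substrate, read at 405/510 nm after 60 min. Concentration-response fitted with Hill equation for AC50.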
Test [10] in a line: MultiTox-Fluor Cytotoxicity Assay - LYMP1-003 - Dead Cells (AID 961).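 Also: 0% = DMSO and 100% = tetraoctylammonium bromide; nearly all actives have a fitted effect of over 70% in size.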 A digest of the protocol: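 LYMP1-003 human lymphoblastoid cells (2500/well) exposed to compound 16 h at 37 C in complete medium; dead-cell protease read with bis-AAF-R110 fluorescence (Ex/Em 485/520) after 60 min at room temperature. Normalized to DMSO and 15 uM tetraoctylammonium bromide; AC50 from Hill fit.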

The nature of test [11]: MultiTox-Fluor Cytotoxicity Assay - LYMP1-003 - Live Cells (AID 962).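 Also: 0% = DMSO only and full loss = 92 µM tetraoctylammonium bromide; cytotoxic hits lower the live-cell protease signal.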 A digest of the protocol:
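Live-cell protease activity (GF-AFC substrate, 405/510 nm, 60 min at room temperature) after 16 h, 37 C compound exposure of human lymphoblastoid LYMP1-003 cells; concentration-response fitted to the Hill equation for AC50.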

Test [12] in a line: MultiTox-Fluor Cytotoxicity Assay - LYMP1-001 - Live Cells (AID 947).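 Also: 0% = DMSO only and full inhibition = tetraoctylammonium bromide control.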
A short description of test [13]: MultiTox-Fluor Cytotoxicity Assay - LYMP1-002 - Dead Cells (AID 960).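 Also: 0% = DMSO and 100% = tetraoctylammonium bromide; nearly all actives have a fitted effect of over 60% in size.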 In short, it runs like this: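 Dead-cell fluorescence (Ex/Em 485/520) after 16 h compound exposure at 37 C of LYMP1-002 lymphoblastoid cells in complete medium; AC50 by Hill equation, with data scaled between DMSO and 15 uM tetraoctylammonium bromide.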
For test [14], the target named is Muscarinic acetylcholine receptor M1 (Rattus norvegicus) (UniProt P08482). The test can be described thus: qHTS Assay for Antagonists of Acetylcholine Muscarinic M1 Receptor: Kinetic Measurement of Intracellular Calcium Response (AID 943).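 Also: Fluo-4 calcium signal as peak divided by basal fluorescence over 4 min; series mostly up to about 35 µM; nearly all actives have a fitted effect of over 75% in size.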 A digest of the protocol: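 Antagonism measured as reduction of carbachol-evoked (EC80, 100 nM final) calcium flux in rat M1-CHO cells after 10 min compound exposure. Fluo-4 signal read kinetically; ratio of maximal to basal fluorescence.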

The target is the same in test [15]. The test can be described thus: qHTS Assay for Antagonists of Acetylcholine Muscarinic M1 Receptor: Measurement of IP-One Response (AID 944). Also: nearly all actives have a fitted effect of over 75% in size. In short, it runs like this: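 IP1 accumulation measured via TR-FRET between d2-IP1 and Eu-cryptate anti-IP1 antibody after carbachol (200 nM, EC80) stimulation for 30 min; rat M1-transfected CHO cells received compound 10 min before agonist.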

Test [16] is described as follows: qHTS Assay for Identification of Small Molecule Agonists for Hypoxia Response Element Signaling Pathway (AID 914; active = well fitted activation curve with a large enough effect in the signal ratio, with a control signal flat, not every such curve was filed as active; the % refers to the signal ratio; also: % of control where 0% means no effect). The settings on record: ME-180 (cervical carcinoma) HRE-bla reporter, beta-lactamase ratio, CoCl2, 17 h; hits give high values. In short, it runs like this:
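Cells were plated overnight, pin-dosed with compound in a titration series, co-stimulated with EC50 CoCl2 and incubated 17 hours at 37 degrees Celsius. CCF4 substrate was then loaded, and AC50 values came from the 460nm/530nm ratio.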

A short description of test [17]: qHTS Assay for Identification of Small Molecule Agonists for NFkB Signaling Pathway (AID 928; calls by dose curve). To be noted: NFkB beta-lactamase reporter cells, blue/green ratio. A digest of the protocol: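 Activators were sought with TNF alpha co-added at 10 pM final (its EC50) to beta-lactamase reporter cells. Cells were plated in OPTI MEM with 0.5% FBS and exposed for 5 hrs at 37 C. The FRET substrate ratio was read at 460 and 530 nm.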

Muscarinic acetylcholine receptor M1 (Rattus norvegicus), sequence (P08482 whole entry, looked up): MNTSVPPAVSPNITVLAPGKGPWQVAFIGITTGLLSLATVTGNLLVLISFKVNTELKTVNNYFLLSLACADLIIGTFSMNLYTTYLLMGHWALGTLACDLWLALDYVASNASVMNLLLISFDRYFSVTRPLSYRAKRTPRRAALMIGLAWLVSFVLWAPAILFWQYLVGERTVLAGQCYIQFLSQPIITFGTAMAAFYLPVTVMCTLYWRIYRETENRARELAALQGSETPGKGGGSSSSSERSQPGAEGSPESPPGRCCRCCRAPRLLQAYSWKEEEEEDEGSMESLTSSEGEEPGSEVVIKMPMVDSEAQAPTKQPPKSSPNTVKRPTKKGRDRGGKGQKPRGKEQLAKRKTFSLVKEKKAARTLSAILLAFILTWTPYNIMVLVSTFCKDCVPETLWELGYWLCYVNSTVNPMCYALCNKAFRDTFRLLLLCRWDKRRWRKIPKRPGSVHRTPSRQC
Pyruvate kinase (Leishmania mexicana), sequence (Q27686 2-499 E452W): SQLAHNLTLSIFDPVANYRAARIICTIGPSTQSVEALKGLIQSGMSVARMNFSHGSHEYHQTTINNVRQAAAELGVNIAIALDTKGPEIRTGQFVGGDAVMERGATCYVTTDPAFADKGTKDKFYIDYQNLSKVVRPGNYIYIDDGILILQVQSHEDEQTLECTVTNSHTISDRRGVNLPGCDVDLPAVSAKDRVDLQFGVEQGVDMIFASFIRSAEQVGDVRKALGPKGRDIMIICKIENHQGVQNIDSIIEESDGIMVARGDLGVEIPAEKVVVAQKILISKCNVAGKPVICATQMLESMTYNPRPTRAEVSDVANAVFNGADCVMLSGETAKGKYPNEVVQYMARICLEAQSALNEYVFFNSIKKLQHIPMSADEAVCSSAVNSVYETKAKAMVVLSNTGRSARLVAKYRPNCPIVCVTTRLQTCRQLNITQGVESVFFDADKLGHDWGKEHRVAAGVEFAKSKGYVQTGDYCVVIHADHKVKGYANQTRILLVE
Pyruvate kinase PKM (Homo sapiens), sequence (P14618 whole entry, looked up): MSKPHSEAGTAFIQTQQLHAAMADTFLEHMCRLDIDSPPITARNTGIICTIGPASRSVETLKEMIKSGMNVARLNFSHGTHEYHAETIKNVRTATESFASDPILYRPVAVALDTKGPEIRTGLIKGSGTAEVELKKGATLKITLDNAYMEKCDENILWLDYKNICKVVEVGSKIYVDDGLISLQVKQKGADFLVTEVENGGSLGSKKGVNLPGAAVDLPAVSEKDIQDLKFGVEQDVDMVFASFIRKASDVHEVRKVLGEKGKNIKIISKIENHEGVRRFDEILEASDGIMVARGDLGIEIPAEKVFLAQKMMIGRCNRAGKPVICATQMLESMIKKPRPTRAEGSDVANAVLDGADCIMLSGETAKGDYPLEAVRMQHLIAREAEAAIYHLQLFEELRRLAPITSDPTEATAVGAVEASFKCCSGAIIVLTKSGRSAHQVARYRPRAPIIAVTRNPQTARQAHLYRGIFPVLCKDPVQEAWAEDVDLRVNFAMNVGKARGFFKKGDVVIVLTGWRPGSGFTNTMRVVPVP

On to `COc1ccc(-c2coc3cc(O)cc(O)c3c2=O)cc1`, for which the call in test [1] and in test [2] was inactive.
Turning to `C[C@]12CCC3c4ccc(O)cc4CCC3C1CCC2=O` (some centres undefined), the compound was classed as inactive in test [1] and in [2].
For `CC(C)NCC(O)COc1cccc2[nH]ccc12` (centres undefined), the outcome in test [1], in test [2] and in test [5] was inactive. Also, the Potency result in test [3] and in [4] was “inactive” in each case.
Turning to `O=c1cc(-c2ccccc2)oc2cc(O)c(O)c(O)c12`, in test [1], the result was inactive.
On to `O=C1NC(=O)C(c2ccccc2)(c2ccccc2)N1`, for which the outcome in test [1], in test [2], in test [5] and in test [10] was inactive. The Potency entry in [3], in test [6], in test [4], in test [7], in [8] and in [9] was “inactive” each time. Moreover, the Potency entry in [11] is “inactive”.
`O=C(O)CCc1nc(-c2ccccc2)c(-c2ccccc2)o1`: the compound was classed as inactive in test [1], in [2] and in [5]. In addition, the Potency result in [3] and in [4] was “inactive” throughout.
In the case of `O=c1c(-c2ccc(O)cc2)coc2cc(O)ccc12`, the compound was classed as inactive in test [1], in test [2], in test [12], in test [5] and in test [10]. The Potency entry in [6], in test [7], in test [8], in test [9], in test [13] and in test [11] was “inactive” throughout.
In the case of `COc1ccccc1N1CCN(CCCNc2cc(=O)n(C)c(=O)n2C)CC1`, the compound was classed as inactive in test [1], in test [2] and in test [5]. Moreover, the Potency entry in test [3] and in test [4] was “inactive” throughout.
Consider `CCN(CC)CCOC(=O)c1ccc(N)cc1`, for which the outcome in test [1], in test [2] and in test [5] was inactive. In addition, the Potency result in [3] and in test [4] was “inactive” throughout.
Regarding `C[N+](C)(C)CCCCCC[N+](C)(C)C`, the outcome in [1], in test [2], in test [14], in [15] and in [5] was inactive. In addition, the Potency result in test [3] and in [4] was “inactive” each time.
`CCN(CC)CCNC(=O)c1ccc(N)cc1`: the outcome in test [1], in test [2], in [15] and in [5] was inactive. In addition, the Potency result in [3] and in test [4] was “inactive” each time.
On to `c1ccc2c(Cc3c[nH]c4ccccc34)c[nH]c2c1`, for which the outcome in test [1] and in test [2] was inactive.
For `NCCS`, the result in test [1], in test [2], in test [14], in test [15] and in test [5] was inactive. For the same compound, the Potency result in test [3] and in test [4] was “inactive” throughout.
For `CCCCC1C(=O)N(c2ccccc2)N(c2ccccc2)C1=O`, the result in test [1], in test [2], in test [12], in test [5] and in [10] was inactive. For the same compound, the activation in [16] was -18.4% and -5.39%. In addition, the Potency entry in test [3], in [6], in test [4], in [7], in [8] and in test [9] was “inactive” each time. In addition, the Potency entry in test [13] and in test [11] was “inactive” in each case.
For the compound `CN(C)CCC(c1ccccc1)c1ccccn1` (centres undefined), the compound was classed as inactive in [1], in [2], in test [12] and in test [10]. Also, the Potency entry in test [6], in [7], in [8], in test [9], in test [13] and in test [11] was “inactive” throughout.
`CCCNC(=O)NS(=O)(=O)c1ccc(Cl)cc1`: the call in test [1], in test [2], in test [12], in test [5] and in test [10] was inactive. Also, the activation in [16] was -1.93% and -16.9% and -21.4%. The Potency result in test [3], in test [6], in test [4], in test [7], in test [8] and in test [9] was “inactive” each time. Besides, the Potency entry in test [13] and in test [11] was “inactive” each time. For the same compound, in test [17], the Potency was 0.447 µM (active).
Consider `CCn1cc(C(=O)O)c(=O)c2ccc(C)nc21`, for which the outcome in [1], in test [2], in [12] and in test [10] was inactive. In addition, the Potency result in test [6], in test [7], in test [8], in [9], in test [13] and in [11] was “inactive” each time.
As to `CC(=O)CCCCn1c(=O)c2c(ncn2C)n(C)c1=O`, the compound was called inactive in test [1], in [2], in test [15] and in [5]. The Potency entry in [3] and in [4] was “inactive” each time.
Turning to `O=C1NCC2(CCN(CCc3ccccc3)CC2)O1`, the result in test [1], in test [2] and in test [5] was inactive. The Potency result in test [3] and in test [4] was “inactive” in each case.
